The text below walks through data of PubChem BioAssay (NCATS).

A short description of experiment [1]: Cell Viability - LYMP2-001 (AID 921).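 Note: series mostly up to about 92 µM; 0% = DMSO only and full inhibition = tetraoctylammonium bromide control wells; nearly all actives have a fitted effect of over 70% in size.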 The method, boiled down:
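Cellular ATP loss read by luciferase luminescence after 24 h compound exposure at 37 C in complete medium. LYMP2-001 lymphoblastoid cells, 2500/well; qHTS concentration-response data fitted with Hill equation for AC50.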

Experiment [2] in a line: MultiTox-Fluor Cytotoxicity Assay - LYMP1-002 - Dead Cells (AID 960).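 Note: cells exposed to compound for 16 h at 37 °C; 0% = DMSO and 100% = tetraoctylammonium bromide; nearly all actives have a fitted effect of over 60% in size.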 The method, boiled down:
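Acute cytotoxicity in a human lymphoblastoid line is scored as rising dead-cell protease signal after 16 hr exposure at 37 C, measured fluorometrically (485/520).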

Experiment [3] can be described thus: Cell Viability - LYMP2-005 (AID 967).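 Note: series mostly up to about 92 µM; plate controls were DMSO only for no effect and 92 µM tetraoctylammonium bromide control for full effect.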 The method, boiled down: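 LYMP2-005 human lymphoblastoid cells (2500/well) were treated with compounds for 24 h at 37 C. Intracellular ATP was then measured by CellTiter-Glo luminescence after 30 min at room temperature. AC50 values came from Hill-equation fits of qHTS concentration-response data.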
The nature of experiment [4]: Cell Viability - LYMP2-011 (AID 969).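 Note: 0% = DMSO only and full inhibition = 92 µM tetraoctylammonium bromide; nearly all actives have a fitted effect of over 60% in size.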 The method, boiled down: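 Acute toxicity is scored as a concentration-dependent drop in intracellular ATP of a human lymphoblastoid line after 24 hr treatment. Values are AC50s modeled with the Hill equation.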
A short description of experiment [5]: Cell Viability - LYMP2-013 (AID 970).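 Note: series mostly up to about 92 µM; 0% = DMSO only and full inhibition = tetraoctylammonium bromide control; nearly all actives have a fitted effect of over 55% in size.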 The method, boiled down:
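Acute toxicity was measured in human lymphoblastoid cells (2500/well) exposed to compound titrations for 24 hr, with ATP luminescence (CellTiter-Glo) as read-out and AC50 fitted by Hill equation.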

Experiment [6] is described as follows: Cell Viability - LYMP2-017 (AID 972). Note: series mostly up to about 92 µM; % is set by controls: 0 for no effect and ±100 for the full control effect; nearly all actives have a fitted effect of over 55% in size. The method, boiled down: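 Steps: plate 2500 lymphoblastoid cells per well; incubate 5 hr at 37 C; add compound across a concentration series and incubate 24 hr at 37 C; add CellTiter-Glo and read luminescence after 30 min at room temperature; fit Hill curves for AC50.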
A short description of experiment [7]: Cell Viability - LYMP2-023 (AID 975).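 Note: cellular ATP measured by luciferase luminescence as viability proxy; series mostly up to about 92 µM; plate controls were DMSO only for no effect and 92 µM tetraoctylammonium bromide control for full effect; nearly all actives have a fitted effect of over 55% in size.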 The method, boiled down: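 Concentration-dependent drop in intracellular ATP measures acute cytotoxicity in a human lymphoblastoid line treated for 24 hours in complete culture medium. AC50 values are taken from Hill-equation fits of qHTS data.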
Experiment [8] can be described thus: Cell Viability - LYMP2-002 (AID 977).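 Note: series mostly up to about 92 µM; plate controls were DMSO only for no effect and 92 µM tetraoctylammonium bromide for full effect.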 The method, boiled down: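 Human lymphoblastoid LYMP2-002 cells, 2500 per well, exposed to compounds for 24 h at 37 C in complete medium; viability read as intracellular ATP by CellTiter-Glo luminescence, AC50 from Hill fits.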
Experiment [9] in a line: Cell Viability - LYMP2-007 (AID 979).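 Note: cells exposed to compound for 24 h before reading; 0% = DMSO only and the negative end = 92 µM tetraoctylammonium bromide; nearly all actives have a fitted effect of over 60% in size.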 The method, boiled down: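 Acute toxicity is scored as a concentration-dependent fall in intracellular ATP in human lymphoblastoid cells treated 24 hr at 37 C, measured by luciferase luminescence; Hill-equation modelling yields AC50.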
The nature of experiment [10]: Cell Viability - LYMP2-014 (AID 983).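 Note: series mostly up to about 92 µM; plate controls were DMSO only for no effect and 92 µM tetraoctylammonium bromide for full effect; nearly all actives have a fitted effect of over 50% in size.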 The method, boiled down: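 Decrease in intracellular ATP after 24 hr treatment at 37 C, measured by luciferase luminescence, indicated cytotoxicity. Concentration-response data were fitted with the standard Hill equation to give AC50.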
The nature of experiment [11]: Cell Viability - LYMP2-016 (AID 984). Note: % is set by controls: 0 for no effect and ±100 for the full control effect; nearly all actives have a fitted effect of over 55% in size. The method, boiled down: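 Cytotoxicity was scored by luminescent ATP content (CellTiter-Glo) after 24 h compound exposure at 37 C of a human lymphoblastoid line at 2500 cells/well. Concentration-response data were fitted to the Hill equation for AC50.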
Experiment [12] is described as follows: Cell Viability - LYMP2-018 (AID 985).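 Note: compound exposure lasted 24 hr at 37 °C; plate controls were DMSO only for no effect and tetraoctylammonium bromide at 92 µM for full effect; nearly all actives have a fitted effect of over 50% in size.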 The method, boiled down: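 Acute cytotoxicity is scored as a concentration-dependent drop in intracellular ATP after 24 hr exposure of the lymphoblastoid line in complete culture medium, measured by luciferase luminescence. Potency is expressed as AC50 from Hill modelling.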
A short description of experiment [13]: Cell Viability - LYMP2-020 (AID 986). The method, boiled down:
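Acute cytotoxicity in a human lymphoblastoid line is scored as a concentration-dependent fall in cellular ATP after 24 hr at 37 C in complete medium. The positive control is tetraoctylammonium bromide, and potency is given as Hill-fit AC50.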

The nature of experiment [14]: Cell Viability - LYMP2-022 (AID 987). The method, boiled down: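 Acute toxicity in a human lymphoblastoid line is scored as decreased intracellular ATP after 24 hr compound treatment at 37 C. ATP is measured by CellTiter-Glo luminescence; curves are fitted with the Hill equation to give AC50.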
Experiment [15] can be described thus: Cell Viability - LYMP2-024 (AID 988).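 Note: plate controls were DMSO only for no effect and 92 µM tetraoctylammonium bromide for full effect; nearly all actives have a fitted effect of over 60% in size.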 The method, boiled down: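 Acute toxicity is measured as concentration-dependent loss of intracellular ATP in a human lymphoblastoid line treated 24 hours at 37 C. Luciferase luminescence quantifies ATP; AC50 values come from standard Hill-equation modelling.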
For experiment [16], the target named is Retinoic acid receptor RXR-alpha (Homo sapiens) (UniProt P19793). Briefly: qHTS assay for small molecule agonists of retinoid X receptor alpha signaling (AID 588544; calls by dose curve;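 note: 0% = DMSO basal wells and 100% = reference agonist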).
The nature of experiment [17]: qHTS assay for small molecule antagonists of retinoid X receptor alpha signaling (AID 588546; active = well fitted inhibition curve with a large enough effect in the signal ratio, with a control signal flat, not every such curve was filed as active; the % refers to the signal ratio;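 note: cells stimulated with 9-cis-retinoic acid as agonist; % is set by controls: 0 for no effect and ±100 for the full control effect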). Particulars: HEK293T RXRa-UAS-bla, beta-lactamase ratio, antagonist mode; measured here: W530 green channel, cytotoxicity proxy. The method, boiled down:
(§1)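 Beta-lactamase reporter inhibition, read as CCF4 fluorescence ratio (ex 405, em 460/530 nm) after 2 h at RT. HEK293T UAS-bla cells, 2500/well, were stimulated with 9-cis-RA at 500 or 100 nM final alongside test compound for 18 h at 37 C.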
Background: qHTS replaces the single test concentration by a dilution series.

The target in experiment [18] is Retinoic acid receptor RXR-alpha (Homo sapiens) (UniProt P19793). The description is as above. Particulars: HEK293T RXRa-UAS-bla, beta-lactamase ratio, antagonist mode. The method, boiled down: as §1
The nature of experiment [19]: qHTS assay for small molecule disruptors of the mitochondrial membrane potential - 1 hr assay (AID 651754; calls by dose curve; note: % is set by controls: 0 for no effect and ±100 for the full control effect; nearly all actives have a fitted effect of over 35% in size). The method, boiled down: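 Steps: seed HepG2 cells and let attach overnight; pin-transfer compound or vehicle; incubate 1 hr at 37C; add Mito-MPS dye for 30 min; read two-channel fluorescence for monomer and aggregate forms.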
Experiment [20] can be described thus: qHTS assay for environmental chemicals that activate the Aryl hydrocarbon Receptor (AhR) signaling pathway (AID 651777). Note: % of control where 0% means no effect; nearly all actives have a fitted effect of over 15% in size. The settings on record: 1A2-DRE human hepatoma cells, luciferase, 24 h; activation: stronger effect = higher value. The method, boiled down:
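1A2-DRE human hepatoma reporter line; 1,200 cells/well; cmpd or DMSO 24 h, 37 C/5% CO2; One-Glo 30 min RT; luciferase lum.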

“And” between values parts separate entries of the source, which are not always exact repeats. Identical values can stand only once. Records with an inconclusive call do not appear. The source made the active and inactive calls. Unless noted, calls come from the whole dose curve; as a rule, active = well fitted curve in the direction sought with a large enough effect; inconclusive = small, poorly fitted or top-dose-only effect, or another doubt; inactive = no such curve, though single readings can be large; an effect the other way counts as inactive or inconclusive.

Chain of Retinoic acid receptor RXR-alpha (Homo sapiens) (P19793 whole entry, looked up): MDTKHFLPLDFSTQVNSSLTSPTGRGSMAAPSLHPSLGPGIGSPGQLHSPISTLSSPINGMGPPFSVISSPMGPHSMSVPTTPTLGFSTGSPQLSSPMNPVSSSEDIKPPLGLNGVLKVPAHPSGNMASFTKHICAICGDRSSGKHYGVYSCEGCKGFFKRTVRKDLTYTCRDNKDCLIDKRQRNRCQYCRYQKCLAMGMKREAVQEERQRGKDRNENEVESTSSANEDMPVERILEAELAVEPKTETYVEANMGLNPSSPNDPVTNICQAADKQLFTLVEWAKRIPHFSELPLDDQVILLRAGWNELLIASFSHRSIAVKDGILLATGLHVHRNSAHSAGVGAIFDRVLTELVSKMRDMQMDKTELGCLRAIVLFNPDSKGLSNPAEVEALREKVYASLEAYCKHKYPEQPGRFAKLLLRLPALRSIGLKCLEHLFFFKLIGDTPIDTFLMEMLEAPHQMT

On to `C=CC(C)=O`, for which the Potency entry in experiment [1], in [2], in experiment [3], in experiment [4], in experiment [5] and in experiment [6] was “inactive” in each case. In addition, the Potency entry in experiment [7], in experiment [8], in [9], in experiment [10], in experiment [11] and in [12] was “inactive” each time. The Potency entry in [13], in experiment [14], in [15], in [16] and in experiment [19] was “inactive” in each case. Moreover, the max response in [17] is -5.91%; in experiment [18], 8.07% (inactive). In addition, the activation in [20] is 1.86% (inactive).
As for `C=CC1CC=CCC1` (stereo not drawn), the Potency result in [1], in [2], in [3], in experiment [4], in experiment [5] and in experiment [6] was “inactive” in each case. The Potency result in experiment [7], in experiment [8], in [9], in [10], in [11] and in [12] was “inactive” each time. Besides, the Potency result in experiment [13], in experiment [14], in experiment [16] and in experiment [19] was “inactive” throughout. Further, the max response is -1.79% and -13.7% in [17]; 12.3% (inactive) and -16.5% (inactive) in [18]. In addition, the activation in [20] was 0.186% (inactive) and 0.879% (inactive).
On to `CCN(CC)c1ccccc1`, for which the Potency entry in experiment [1], in experiment [2], in experiment [3], in experiment [4], in experiment [5] and in experiment [6] was “inactive” in each case. Moreover, the Potency result in [7], in experiment [8], in experiment [9], in experiment [10], in experiment [11] and in experiment [12] was “inactive” in each case. The Potency result in experiment [13], in experiment [14], in [15], in [16] and in experiment [19] was “inactive” each time. Besides, the max response in experiment [17] was -5.5%; in experiment [18], 4.5% (inactive). In addition, the activation in experiment [20] is -0.415% (inactive).
On to `C=CC(=O)OCC`, for which the Potency entry in experiment [1], in experiment [2], in experiment [3], in [4], in [5] and in experiment [6] was “inactive” throughout. The Potency entry in [7], in [8], in [9], in experiment [10], in experiment [11] and in [12] was “inactive” in each case. Moreover, the Potency entry in experiment [13], in experiment [14], in experiment [15], in experiment [16] and in experiment [19] was “inactive” each time. The max response was -8.36% in [17] and 4.16% (inactive) in experiment [18]. The activation in experiment [20] is -0.74% (inactive).
For `C[N+](C)(C)Cc1ccccc1`, the Potency entry in experiment [1], in experiment [3], in experiment [4], in [5], in experiment [6] and in [7] was “inactive” throughout. Besides, the Potency entry in [8], in [9], in [10], in [11], in [12] and in experiment [13] was “inactive” in each case. The Potency entry in experiment [14], in [15], in experiment [16] and in experiment [19] was “inactive” throughout. Also, the max response in experiment [17] is 0.533% and -1.08%; in experiment [18] it was 9.55% (inactive) and -19% (inactive). In addition, the activation in experiment [20] was -0.332% (inactive) and -0.436% (inactive).
In the case of `CCCSC(=O)Cl`, the Potency result in [1], in experiment [2], in [3], in [4], in experiment [5] and in [6] was “inactive” each time. The Potency entry in experiment [7], in experiment [8], in experiment [9], in experiment [10], in experiment [11] and in [12] was “inactive” throughout. Besides, the Potency result in [13], in [14], in [15], in experiment [16] and in [19] was “inactive” each time. Besides, the results for the max response in experiment [17] and in [18] were -2.55% and 25.6% (inactive), respectively. Moreover, the activation in [20] is -0.385% (inactive).
